An excerpt weighted towards active compounds, which were near 3.5% of everything screened.
FBW7 act – activators of human E3 ligase FBW7; Q969H0; AlphaScreen FBW7–phospho-cyclin E peptide binding, activator screen; normalized activity (activation), % at 26.1 µM; 650,000 compounds, 0.13% hits; AID 1259310; in the data active = normalized activity above about 1.9%;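 also: purified mutant Fbw7 with reduced substrate affinity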
TEAD-YAP block – TEAD-YAP interaction inhibition | HEK-TIYL cells, TEAD-Gal4/YAP UAS-luciferase luminescence | inhibition, % at 9.12 µM | 640,000 compounds, 1.4% hits | AID 1259422; in the data active = inhibition above about 32%;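 also: 0% = median of test compound wells and 100% = reference inhibitor wells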
MITF inh – human MITF inhibition, primary screen; 650,000 compounds, 0.91% hits; inhibition, % at 2.6 µM; AID 1259374; AlphaScreen MITF homodimerization, bead proximity signal; in the data active = inhibition above about 50%;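 also: 0% = vehicle wells with protein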
GPR151 activ – human GPR151 activation. Q8TDV0. PathHunter beta-arrestin GPR151 cells, luminescence. activation, % at 11.2 µM. 650,000 compounds, 1% hits. AID 1508602; in the data active = activation above about 4.9%;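 also: 0% = median of compound wells and 100% = cells with positive control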
Target sequence (Q8TDV0 whole entry, looked up): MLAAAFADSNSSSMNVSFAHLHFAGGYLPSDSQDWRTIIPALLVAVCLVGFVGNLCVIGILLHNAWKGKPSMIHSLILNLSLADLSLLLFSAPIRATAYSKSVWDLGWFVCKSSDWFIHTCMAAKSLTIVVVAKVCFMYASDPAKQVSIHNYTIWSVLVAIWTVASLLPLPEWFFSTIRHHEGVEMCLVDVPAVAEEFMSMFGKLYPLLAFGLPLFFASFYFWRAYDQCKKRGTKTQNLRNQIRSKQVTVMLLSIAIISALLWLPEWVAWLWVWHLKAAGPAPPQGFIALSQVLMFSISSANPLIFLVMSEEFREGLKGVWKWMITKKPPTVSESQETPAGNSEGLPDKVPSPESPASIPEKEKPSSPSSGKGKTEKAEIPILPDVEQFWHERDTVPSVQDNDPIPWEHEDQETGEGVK
* marks the source's active call; other numbers are inactive results.

SMILES	FBW7 act	TEAD-YAP block	MITF inh	GPR151 activ
Cc1ccc(-c2ccccc2)n1-c1ccc(O)c(C(=O)O)c1	-0.2	-0.1	77.5*	-0.9
CCn1c2ccccc2c2cc(/C=C(\C#N)c3nn(CCO)c(N)c3C#N)ccc21	-0.2	48.5*	-0.3	-0.1
Cc1ccc(C(=O)Nc2nnc(SCC(=O)Nc3ccc(F)c([N+](=O)[O-])c3)s2)cc1	0.1	82.9*	-2.7	0.9
Nc1nc(-c2ccco2)nn1C(=O)c1ccccc1	2.0*	-2.1	16.4	-0.3
COc1ccccc1/C=C/C=N\NC(=O)CCn1cnc2ccccc21	0.0	53.5*	-13.1	-0.1
Clc1ccc(-c2nnc3n2N=C(c2ccccc2)CS3)cc1	0.1	3.5	5.7	-0.7
O=c1c(O)cc2c(-c3ccccc3)c3cc(O)c(O)c(Br)c3oc-2c1Br	-0.6	-5.3	96.0*	-0.2
CC(=O)NC1(c2nnnn2-c2cccc(Cl)c2)CCC(C)CC1 (stereo not given)	-0.3	11.3	1.5	0.1
COc1ccc(-c2cn3cc(C)ccc3n2)cc1F	0.2	68.4*	1.4	-5.8
Cc1nccn1-c1cc(NCCNC(=O)Nc2ccc(F)c(Cl)c2)ncn1	0.0	78.2*	2.8	-0.5
Nc1ccc(Cl)c(-c2nc3cc(Cl)ccc3o2)c1	0.8	-65.8	23.4	-1.2
O=C(N[C@H]1C[C@H]2C(=O)N[C@@H](COCc3ccccc3)C(=O)N2C1)c1cccc2ccccc12	0.2	2.3	5.7	0.0
Cc1ccsc1/C=N\NC(=O)c1n[nH]c2c1CCCC2	0.2	82.2*	12.8	-8.7
CC(NC(=O)CCl)C1COc2ccccc2O1 (stereo not given)	-0.4	36.7*	0.8	0.3
CCOCCCN1Cc2cc3cc(OC)ccc3nc2OC(C)C1=O (stereo not given)	-0.1	-7.3	10.6	-0.2
C=CCc1cc(Cl)ccc1OCCNCCCOC	-0.2	9.8	25.2	0.3
Cc1ccc(CN(C)C(=O)CC2C(=O)NCCN2Cc2ccccc2C(F)(F)F)cc1 (stereo not given)	0.1	5.7	6.3	0.1
CCC(=O)NC(c1ccc(OC)c(OC)c1)c1cc(Cl)c2cccnc2c1O (stereo not given)	0.0	46.2*	27.8	0.4
N/C(=N\N=C/c1ccc([N+](=O)[O-])cc1)N/N=C\c1ccc([N+](=O)[O-])cc1	4.3*	0.2	-16.3	0.4
COC(=O)c1c(C)oc2ccc(N(C(=O)c3ccccc3Cl)S(=O)(=O)c3ccc(Cl)cc3)cc12	0.3	-3.1	24.6	-1.7
CCOC(=O)C1CCN(c2c(NCc3ccc(Cl)cc3)c(=O)c2=O)CC1	-0.1	66.6*	0.7	-0.6
COC(=O)c1ccc(NC(=O)CC(C)S(=O)(=O)c2ccc3c(c2)CCN3C(C)=O)cc1 (stereo not given)	0.0	3.3	3.9	1.9
COc1ccc(S(=O)(=O)Oc2ccccc2NC(C)=O)cc1C	0.1	44.8*	-6.7	1.4
O=C(Cc1cccc2ccccc12)N/N=C\c1ccc(F)cc1	-0.1	2.5	-1.8	-0.6
NC(=O)c1cnc(-c2ccc(N3CCOCC3)nc2)s1	-0.1	63.4*	5.9	-7.6
SMILES	FBW7 act	TEAD-YAP block	MITF inh	GPR151 activ
COC(=O)Cn1c(SCc2cc(C)ccc2C)nc2ccsc2c1=O	0.4	63.1*	14.0	-0.2
CC(C)(C)c1cc(-c2nc3ccccc3[nH]2)n[nH]1	-0.1	95.8*	-1.5	-10.4
CN(c1ccc(Cl)cc1)S(=O)(=O)c1nnc(NC(=O)c2ccco2)s1	-0.2	-4.7	4.0	-0.8
COc1ccc(Cl)cc1C(=O)NNC(=O)COC(=O)CN1C(=O)NC(C)(C)C1=O	0.0	-3.5	-6.8	-1.3
CCn1c2ccccc2c2cnc(N=CN(C)C)c(C#N)c21	-0.1	41.7*	6.0	-0.5
CCOC(=O)C(NC(=O)c1ccco1)(Nc1sc2c(c1C#N)CCC(C)C2)C(F)(F)F (stereo not given)	0.0	-9.0	13.7	0.0
CCCc1ccc(C(=O)Nc2cnc3ccccc3c2)cc1	0.0	70.4*	11.7	-5.2
CCOc1ccc(C(=O)OCC#N)cc1OCC	0.1	1.6	0.8	-2.7
N/C(=N\OC(=O)c1cc(Cl)ccc1Cl)c1ccccn1	0.8	44.3*	17.9	-7.1
COCCNc1ccc2ncc(-c3cccc(C(N)=O)c3)n2n1	0.0	-2.5	-3.9	-1.3
CCCCN(CC)S(=O)(=O)c1ccc(C(=O)Nc2ccc3sc(C)nc3c2)cc1	0.0	52.6*	20.9	-0.1
Cc1cccc(NC(c2ccccn2)c2ccc3ccc(C)nc3c2O)n1 (stereo not given)	-0.1	48.6*	15.3	1.8
Cc1ccc2nc(-c3cccc(Cl)c3)cn2c1	0.0	76.7*	7.5	-8.3
COc1ccc(NS(=O)(=O)c2ccc3ccccc3c2)c2ncccc12	-0.4	25.6	30.4	-1.0
Cn1c(SCc2ccccc2F)nc2ccccc2c1=O	-0.1	-0.7	6.0	0.7
COc1ccc(-c2cc(C(F)(F)F)n3ncc(C(=O)N4CCCCC4c4cccnc4)c3n2)cc1OC (stereo not given)	0.1	-1.9	16.4	-1.3
O=C(Cc1cn(-c2ccc(N3CCC(N4CCOCC4)CC3)nn2)c2ccccc12)NC1CC1	-0.1	-31.0	-1.0	-0.6
O=[N+]([O-])c1ccccc1N/N=C/c1cccnc1	0.1	-31.1	5.5	-0.9
COc1ccc(-c2nc3ncnc(NCCN(C(C)C)C(C)C)c3[nH]2)cn1	-0.2	9.1	12.9	-0.5
Cc1c(/C=C2\NC(=S)NC2=O)cc(-c2ccccc2)n1-c1ccccc1	-0.2	9.6	7.1	0.4
CC1=C(C(=O)OC2CCCCC2)C(c2ccc(F)cc2)C2=C(CC(c3ccccc3)CC2=O)N1 (stereo not given)	1.9*	9.1	14.2	-0.3
CCCc1ccc(C(C)NC(=O)c2cnccn2)cc1 (stereo not given)	0.0	4.0	-7.2	1.6
CCOC(=O)CNC(=O)c1ccc(OC)c(I)c1	0.1	-19.8	13.1	2.3
Cc1sc2nc(CSc3ncn[nH]3)[nH]c(=O)c2c1C	0.2	-5.2	17.6	-2.0
O=C(N/N=C/c1ccc([N+](=O)[O-])cc1)c1cccc(O)c1	0.4	40.4*	12.4	-2.1
SMILES	FBW7 act	TEAD-YAP block	MITF inh	GPR151 activ
NS(=O)(=O)c1ccc(CNc2ccc3ncc(-c4ccccc4F)n3n2)cc1	0.0	33.8*	16.7	-0.1
CN(C)c1ccc2c(c1)OC(N)=C(C#N)C2c1ccc(F)cc1 (stereo not given)	-0.1	3.3	-8.0	0.6
O=C(Nc1sc2c(c1C(=O)O)CCCCC2)c1ccccc1	0.1	45.7*	13.6	-8.9
Cc1ccccc1S(=O)(=O)Nc1cc(Br)cc2cccnc12	-0.1	35.8*	18.0	0.5
O=c1oc2cc(Cl)c(O)c(Cl)c2s1	0.0	14.1	55.0*	-1.4
Nc1cccc(-c2nc(N)c3ncn(-c4ccsc4)c3n2)c1	0.2	54.3*	3.4	0.4
COc1ccc(CCNC(=O)c2ccc(Cn3c(SCC(N)=O)nc4cc5c(cc4c3=O)OCO5)cc2)cc1OC	0.1	7.7	12.1	0.4
O=C(Nc1ccc(O)cc1C(=O)O)c1ccc([N+](=O)[O-])cc1	-0.4	3.2	51.8*	-0.7
CCOC(=O)c1ccc2c(c1)sc1nc(-c3ccccc3)cn12	-0.1	53.7*	4.3	-6.2
CC(=O)N1CCN(Cc2cc(C)ccc2C)CC1	0.1	8.0	0.9	1.2

Assay outcomes from PubChem.
